In PubChem BioAssay:
“And” between values parts separate entries of the source, which are not always exact repeats. Identical values can stand only once. Inconclusive results are not listed. For some of these results: Entries with a potency or affinity are not part of this list. The source made the active and inactive calls. Unless noted, the rule behind the calls is not given here.

Assays:
[1] = blockers of polyQ-driven CASP3 activation – cell-based (AID 1583); details: polyglutamine-induced caspase-3 activation, cell assay; stronger effect = higher value;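 tested at 10 µM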
[2] = yeast 75Q aggregation reduction – 75Q-TubU reporter (AID 1593); details: Yeast 75Q polyglutamine aggregation reporter
[3] = restoration of touch response, mutant HTT neurons – whole organism, C. elegans mechanosensory neurons, N-terminal huntingtin (AID 1599); details: C. elegans polyQ-huntingtin mechanosensory neurons, stronger effect = higher value
[4] = blockers of cytochrome c efflux from mitochondria – biochemical, purified mitochondria (AID 1603); details: stronger effect = lower value;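 note: mouse liver mitochondria challenged with calcium chloride; signal normalized to the plate average as 100%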
[5] = polyglutamine aggregate formation blockers (AID 1604); details: polyglutamine-induced protein aggregation inhibition assay; stronger effect = higher value; tested at 2.5 µM
[6] = glutamate transport activators, MN-1 cells, MN-1 cell line (AID 1612); details: MN-1 motor neuron cells, stronger effect = higher value;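 note: tested at 1 µM final; 0% = mean of DMSO vehicle wells on each plate; positive means more glutamate uptake than control and negative means less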
[7] = 75Q-TubH aggregate inhibition, S. cerevisiae, yeast (AID 1616); details: S. cerevisiae 75Q-TubH polyglutamine aggregation suppression; stronger effect = higher value
[8] = compounds altering circadian rhythm period length – cell-based, LOPAC library, luminescence reporter (AID 2774); details: circadian reporter cells, at 7 µM, actives lie on both sides;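 note: values are relative to mean of DMSO wells on each plate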
[9] = P. berghei load reduction in hepatocytes – cell-based, HepG2, luciferase luminescence, HepG2 viability, primary screen (AID 624349; in the data active = parasite load remaining mostly below about 12%, no sharp cut-off; inactive = mostly above about 10%;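 note: 100% = mean of DMSO negative control wells on the same plate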); details: P. berghei liver stage in HepG2, luciferase luminescence, concentration not given here; parasite load remaining: stronger effect = lower value; viability: measured here: HepG2 viability without parasites
[10] = tested on: Hepatitis C virus NS3 helicase; test: blockers of NS3h binding to ssDNA – biochemical, fluorescence polarization, LOPAC1280 library, primary screen (AID 687035; in the data active = inhibition above about 37%); details: Purified HCV NS3 helicase, Cy5-dT15 ssDNA binding fluorescence polarization; stronger effect = higher value; concentration not given here
[11] = compounds altering Cy5-DNA-NS3h complex signal – biochemical, LOPAC1280, artefact control for HCV NS3 helicase inhibitor project (AID 687037); details: Cy5-DNA-NS3h complex fluorescence interference counterscreen
[12] = signal quenchers or enhancers, Cy5 substrate/SSB – biochemical, NIH Clinical Collection, E. coli SSB, artefact control for HCV NS3 helicase inhibitor project (AID 743268); details: Cy5-oligo bound E. coli SSB, fluorescence interference
[13] = tested on: Hepatitis C virus NS3 helicase; test: blockers of NS3h binding to DNA – biochemical, fluorescence polarization, NIH Clinical Collection, primary screen (AID 743270); details: NS3 helicase binding to Cy5-dT15 DNA, stronger effect = higher value, concentration not given here
[14] = biological target: Single-stranded DNA-binding protein (Escherichia coli (strain K12)) (UniProt P0AGE0); test: SSB-ssDNA binding inhibitors – biochemical, fluorescence polarization, NIH Clinical Collection, counter-screen for HCV NS3 helicase inhibitor project (AID 743271; in the data active = inhibition above about 28%); details: E. coli SSB-DNA binding, stronger effect = higher value, concentration not given here
[15] = compounds distorting NS3 helicase fluorescence signal – biochemical, NIH Clinical Collection, artefact control for HCV NS3 helicase inhibitor project (AID 743272); details: fluorescence interference counterscreen, HCV NS3 helicase assay; stronger effect = lower value;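 note: HCV NS3 helicase with a Cy5 labelled single stranded DNA probe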
[16] = tested on: Neuropilin-2 / VEGF-C interaction (human); test: small molecules blocking Neuropilin-2/VEGF-C interaction – biochemical, microplate binding format, z-score (AID 743281); details: microplate NRP2/VEGF-C binding assay; stronger effect = lower value
[17] = Wnt pathway potentiators raising nuclear beta-catenin – imaging, WNT3A-conditioned medium, mouse C2C12, NPC library, primary screen (AID 1117326; in the data active = nuclear beta-catenin stimulation mostly above about 4.2%, no sharp cut-off; inactive = mostly below about 10%); details: stronger effect = higher value
[18] = stimulators of insulin release from INS-1E, primary screen, cell-based, 5 mM glucose, NPC library (AID 1117329;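 active = compound raises insulin release from rat beta cells at 5 mM glucose, no numeric limit stated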); details: rat INS-1E insulin secretion, at 10 µM, stronger effect = higher value
[19] = growth inhibition of GSK3B-pretreated HCT116 cells – cell-based, CellTiter-Glo, 0.2 to 20 µM (AID 1117336;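 active = compounds lowering colon cancer cell viability after pretreatment blocking the GSK3B kinase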); details: HCT116 viability after GSK3B inhibitor, at 20 µM, stronger effect = higher value
[20] = inhibition of endothelial tube formation, primary screen, imaging, VEGF stimulated, CD31 staining, tube area, NPC library (AID 1117340;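 active = compound that reduces growth-factor-driven endothelial tube area in a mixed cell culture, no cutoff stated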); details: VEGF-stimulated ADSC/ECFC co-culture, at 10 µM, stronger effect = higher value
[21] = GLP1 release stimulators, primary, NCI-H716, NPC library (AID 1117341;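 active = compound raises GLP1 secretion from the human gut endocrine cells, with no numeric limit stated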); details: NCI-H716 cells, at 10 µM, stronger effect = higher value
[22] = HCT116 colon cancer cell growth inhibition, primary screen, CellTiter-Glo luminescence, NPC library (AID 1117342;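 active = compounds that lower survival of HCT116 colon cancer cells in the luminescence readout, no numeric limit stated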); details: at 20 µM (top of the series)
[23] = reduced SW480 viability measured with CellTiter-Glo, NPC library, primary (AID 1117343;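 active = compounds that lower viability of the colon cancer cells in the luminescence readout, with no numeric limit stated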); details: CellTiter-Glo luminescence; at 20 µM (top of the series)
[24] = NPC library primary testing for decreased DLD-1 cell viability via CellTiter-Glo (AID 1117346;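 active = compounds that lower survival of DLD-1 colon cancer cells in the luminescence readout, no cutoff given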); details: DLD-1 viability, CellTiter-Glo luminescence; at 20 µM (top of the series)
[25] = biological target: 6-phosphogluconate dehydrogenase, decarboxylating (Homo sapiens) (UniProt P52209); test: inhibition of human phosphogluconate dehydrogenase – biochemical, recombinant enzyme, NADPH absorbance, primary screen (AID 1159550;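 active = at least 20% inhibition of 6-phosphogluconate dehydrogenase activity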); details: recombinant 6PGD, NADPH absorbance 341 nm; at 10 µM; stronger effect = higher value
[26] = modulation of C. elegans fzo-1 (AID 1259413);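 note: fzo-1 mutant C. elegans worms in liquid wells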; details: C. elegans fzo-1 modulator screen, mean read-out; stronger effect = higher value
[27] = EMT-state selective cytotoxicity in co-culture – imaging, PC-3E GFP, TEM4-18 mCherry, primary screen (AID 1345086;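 active = compounds killing one labelled cell type while sparing the other, by normalised counts and ratio limits, not self-fluorescent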;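 note: cells exposed to compound for 72 h before imaging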;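 for red/green cell ratio (normalised): normalised mesenchymal count divided by normalised epithelial count so high means epithelial killing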); details: PC-3E GFP / TEM4-18 mCherry co-culture, imaging cell counts, at 1 µM
[28] = tested on: Aerobactin synthetase IucA (Klebsiella pneumoniae); test: inhibition of K. pneumoniae IucA enzyme – biochemical, Tocris library, absorbance (AID 1345561); details: purified IucA enzyme assay, absorbance (OD) read-out; stronger effect = lower value;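 tested at 8 µM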;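 note: 100% = enzyme without compound and 0% = no enzyme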
[29] = viability loss in pontine glioma line – cell-based, SU-DIPG-XIII, MIPE4.0, CellTiter-Glo, qHTS, dose response (AID 1347061; cut-off not given, nearly all actives have AC50 up to about 37 µM;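 note: cells exposed to compound for 48 hours before readout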); details: CellTiter-Glo ATP luminescence
[30] = viability loss in pontine glioma line – cell-based, JHH-DIPG-1, MIPE4.0, CellTiter-Glo, qHTS, dose response (AID 1347062; cut-off not given, nearly all actives have AC50 up to about 27 µM); details: JHH-DIPG-1 viability, CellTiter-Glo ATP luminescence
[31] = viability loss in pontine glioma line – cell-based, SU-DIPG-IV, MIPE4.0, CellTiter-Glo, qHTS, dose response (AID 1347063; cut-off not given, nearly all actives have AC50 up to about 30 µM;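 note: compound exposure lasted 48 hours before the viability readout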); details: CellTiter-Glo ATP luminescence
[32] = blockers of cellular phospholipid synthesis – cell-based, LOPAC library, screen 4, primary screen (AID 1347384); details: animal cells, phospholipid biosynthesis inhibition screen; at 10 µM
[33] = MELAS cybrid and Rieske KO viability enhancers – cell-based, MELAS cybrids, Rieske KO mouse fibroblasts, CellTiter-Glo, primary screen (AID 1508586;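 active = mean z-score across replicates of 1.96 or higher in either the MELAS or the Rieske mutant cell line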;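 note: z relative to plate mean and SD of compound and empty wells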); details: low glucose
[34] = biological target: NAD(+) hydrolase SARM1 (Homo sapiens) (UniProt Q6SZW1); test: blocking NAD cleavage by SARM1 SAM-TIR – cell lysate, NAD-Glo luminescence (AID 1508614;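 active = compound whose remaining NAD level is above about 45 nM, limit read from the data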;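 note: higher remaining NAD means stronger inhibition of SARM1 NADase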); details: SAM-TIR HEK293T lysate NADase, at 1 µM, stronger effect = higher value
[35] = biological target: Mitogen-activated protein kinase 7 (Homo sapiens) (UniProt Q13164); test: Gal4-ERK5 driven luciferase induction – cell-based, HTS, primary screen (AID 1508626;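 active = luciferase signal above three times the same-plate solvent-only control wells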;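 note: luciferase driven by Gal4-ERK5 fusion binding five Gal4 sites before minimal TATA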); details: HeLa Gal4-ERK5 transactivation, 18 h, at 5 µM, stronger effect = higher value
Mitogen-activated protein kinase 7 (Homo sapiens), sequence (Q13164 whole entry, looked up, the tested form may be a part): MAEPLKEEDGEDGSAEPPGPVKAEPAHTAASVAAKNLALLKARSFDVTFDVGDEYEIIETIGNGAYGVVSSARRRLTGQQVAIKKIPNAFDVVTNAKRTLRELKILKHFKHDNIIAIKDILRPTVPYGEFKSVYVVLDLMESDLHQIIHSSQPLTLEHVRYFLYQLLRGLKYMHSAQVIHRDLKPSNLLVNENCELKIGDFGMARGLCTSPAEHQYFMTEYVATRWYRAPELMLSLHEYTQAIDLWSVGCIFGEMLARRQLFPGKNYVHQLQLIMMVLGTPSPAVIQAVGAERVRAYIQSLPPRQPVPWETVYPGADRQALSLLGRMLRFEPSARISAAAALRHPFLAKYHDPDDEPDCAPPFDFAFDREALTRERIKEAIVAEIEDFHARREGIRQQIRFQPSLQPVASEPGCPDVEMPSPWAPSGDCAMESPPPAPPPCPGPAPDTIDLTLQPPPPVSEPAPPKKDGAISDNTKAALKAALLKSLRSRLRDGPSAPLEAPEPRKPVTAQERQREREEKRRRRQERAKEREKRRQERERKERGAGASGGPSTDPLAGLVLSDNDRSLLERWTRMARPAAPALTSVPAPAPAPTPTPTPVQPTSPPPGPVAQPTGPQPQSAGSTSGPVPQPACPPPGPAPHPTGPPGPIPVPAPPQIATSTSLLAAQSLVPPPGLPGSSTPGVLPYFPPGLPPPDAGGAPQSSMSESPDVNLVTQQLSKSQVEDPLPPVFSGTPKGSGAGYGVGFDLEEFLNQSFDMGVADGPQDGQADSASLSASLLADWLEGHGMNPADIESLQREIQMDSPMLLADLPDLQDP

6-phosphogluconate dehydrogenase, decarboxylating (Homo sapiens), sequence (P52209 whole entry, looked up): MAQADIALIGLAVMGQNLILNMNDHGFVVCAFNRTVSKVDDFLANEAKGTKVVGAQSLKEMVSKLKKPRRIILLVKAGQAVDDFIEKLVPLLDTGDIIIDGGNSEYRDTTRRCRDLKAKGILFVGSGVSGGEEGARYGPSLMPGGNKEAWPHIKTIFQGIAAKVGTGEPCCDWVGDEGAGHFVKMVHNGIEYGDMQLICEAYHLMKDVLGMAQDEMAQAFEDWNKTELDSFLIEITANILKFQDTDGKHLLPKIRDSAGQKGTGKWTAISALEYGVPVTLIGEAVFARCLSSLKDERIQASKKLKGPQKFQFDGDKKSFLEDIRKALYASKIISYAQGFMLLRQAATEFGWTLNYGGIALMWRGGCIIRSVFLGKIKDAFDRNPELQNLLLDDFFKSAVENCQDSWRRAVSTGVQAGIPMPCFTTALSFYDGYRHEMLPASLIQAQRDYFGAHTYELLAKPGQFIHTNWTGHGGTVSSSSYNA
NAD(+) hydrolase SARM1 (Homo sapiens), sequence (Q6SZW1 whole entry, looked up, the tested form may be a part): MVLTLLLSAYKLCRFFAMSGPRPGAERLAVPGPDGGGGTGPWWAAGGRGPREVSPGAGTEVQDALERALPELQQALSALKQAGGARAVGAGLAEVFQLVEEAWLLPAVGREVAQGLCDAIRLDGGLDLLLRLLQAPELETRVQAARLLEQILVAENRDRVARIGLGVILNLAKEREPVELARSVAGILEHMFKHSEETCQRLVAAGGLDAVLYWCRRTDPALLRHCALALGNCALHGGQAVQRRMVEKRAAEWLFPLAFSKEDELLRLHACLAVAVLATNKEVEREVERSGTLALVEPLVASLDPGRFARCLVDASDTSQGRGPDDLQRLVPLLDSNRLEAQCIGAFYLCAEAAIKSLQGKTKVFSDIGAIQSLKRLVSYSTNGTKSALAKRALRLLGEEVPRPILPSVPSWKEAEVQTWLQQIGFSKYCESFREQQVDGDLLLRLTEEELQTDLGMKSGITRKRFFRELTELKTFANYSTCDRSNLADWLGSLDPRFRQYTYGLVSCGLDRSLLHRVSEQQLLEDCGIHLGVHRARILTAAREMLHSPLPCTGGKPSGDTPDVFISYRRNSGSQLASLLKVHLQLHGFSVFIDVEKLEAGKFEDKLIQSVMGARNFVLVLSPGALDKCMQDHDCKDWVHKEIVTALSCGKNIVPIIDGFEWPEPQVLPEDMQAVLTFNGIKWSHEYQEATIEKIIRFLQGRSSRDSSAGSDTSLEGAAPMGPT

CCOC(=O)N1CCC(=C2c3ccc(Cl)cc3CCc3cccnc32)CC1
inhibition [1]: 15.4% | score [2]: 0.8 | rescue above control [3]: -2.91 | cytochrome c release ratio [4]: 4.23 | inhibition of aggregation [5]: 56.9% | glutamate uptake change [6]: -2.42% | aggregation suppression score [7]: 0.519 | period change [8]: -0.1 h (inactive) | parasite load remaining [9]: 39.1% (inactive) and 10.2% (inactive) and 5.21% (inactive) | viability [9]: 101% and 59.1% and 70% | inhibition [10]: 0% (inactive) | fluorescence ratio (interference) [11]: 1 (inactive) | fluorescence ratio [12]: 0.91 (inactive) | inhibition [13]: -3.56% (inactive) | inhibition [14]: 6.83% (inactive) | fluorescence ratio [15]: 0.9 (inactive) | z-score [16]: 0.735 (inactive) | nuclear beta-catenin stimulation ([17]; at 10 µM): 1.8% (inactive) | nuclear beta-catenin stimulation ([17]; stimulation, at 2 µM): 1% | insulin secretion stimulation [18]: 6.9% (inactive) | viability decrease [19]: 94.1% (active) | tube area decrease [20]: 39.2% (inactive) | GLP1 secretion stimulation [21]: 14.3% (inactive) | inhibition of viability [22]: 98.8% (active) | viability decrease (inhibition) [23]: 94% (active) | viability decrease (inhibition) [24]: 97.2% (active) | inhibition [25]: 4.3% (inactive) | mean signal [26]: 253 (inactive) | red/green cell ratio (normalised) ([27]; actives lie on both sides, counts scaled to control wells, 1 = unselective): 1.35 (inactive) | normalised cell number ([27]; measured here: epithelial PC-3E GFP cell survival): 0.99 | normalised cell number ([27]; measured here: mesenchymal TEM4-18 mCherry cell survival): 1.34 | remaining activity [28]: 99.4% (inactive) | outcome [29]: inactive | outcome [30]: inactive | AC50 [31]: 18.7 µM (active) | outcome [32]: inactive | z-score ([33]; MELAS cybrid survival, CellTiter-Glo 48 h, stronger effect = higher value): -0.418 (inactive) and -1.77 (inactive) and -2.01 (inactive) | z-score ([33]; Rieske KO mouse fibroblast survival, CellTiter-Glo 72 h): 0.823 and 1.1 and 0.356 | remaining NAD [34]: 10 nM (inactive) | luciferase signal [35]: 48 AU (inactive)
